“And” between values parts separate entries of the source, which are not always exact repeats. Equal entries are not always repeated. Compounds without any hit were thinned out: in the full panel of roughly 83,000, 20% have a hit.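 Treatment: one concentration, 48 hours, 96-well format. Scoring: percent growth, with anything below 10 considered active.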 Unmarked numbers belong to inactive results. The source made the active and inactive calls.

Some test systems named below: HCT-15 colon; HT29 colon; SNB-75 CNS; SNB-19 CNS; U251 CNS; PC-3 prostate; SK-MEL-5 melanoma; UACC-62 melanoma; LOX IMVI melanoma; SK-MEL-28 melanoma; SK-MEL-2 melanoma; EKVX NSCLC; SN12C renal; UO-31 renal; TK-10 renal; ACHN renal; CAKI-1 renal; A498 renal; CCRF-CEM leukemia.
What all share (assay): NCI-60 one-dose screen, 48 h (100 = growth as untreated, 0 = no growth, -100 = all killed)
What all share (conditions): 10 µM unless noted

Turning to `COc1cccc(C2C(C#N)=C(N)Oc3cc(OCCCCCC[P+](c4ccccc4)(c4ccccc4)c4ccccc4)ccc32)c1` (configuration not stated), the growth in the assay with HCT-15 colon is 62%; in the assay with HT29 colon, -17.6% (active); in the assay with SNB-75 CNS, -71.3% (active); with SNB-19 CNS, -65.8% (active); with U251 CNS, -79.4% (active); in the assay on PC-3 prostate it was -13.1% (active). The growth is -97.5% (active) in the assay with SK-MEL-5 melanoma; -66.8% (active) in the assay on UACC-62 melanoma; -93.8% (active) in the assay with LOX IMVI melanoma; -77.1% (active) with SK-MEL-28 melanoma; -59.2% (active) with SK-MEL-2 melanoma; -0.839% (active) in the assay on EKVX NSCLC. Moreover, the growth in the assay on SN12C renal is -31.4% (active); in the assay on UO-31 renal, 39.2%; in the assay with TK-10 renal, -16.5% (active); with ACHN renal, 18%; in the assay on CAKI-1 renal, -8.91% (active); in the assay on A498 renal, -30% (active). The growth with CCRF-CEM leukemia was 1.92% (active).

Consider `Cc1c(C(=O)OCCCCOC(=O)c2c(C)n(C)c3scc[n+]23)[n+]2ccsc2n1C`, for which the growth in the assay on HCT-15 colon was 106%; with HT29 colon, 107%; in the assay on SNB-75 CNS, 80.5%; with SNB-19 CNS it was 101%; in the assay on U251 CNS, 103%; with PC-3 prostate it was 92.3%. Also, the growth with SK-MEL-5 melanoma was 142%; with UACC-62 melanoma it was 95.7%; in the assay on LOX IMVI melanoma it was 102%; with SK-MEL-28 melanoma it was 104%; in the assay on SK-MEL-2 melanoma it was 106%; with EKVX NSCLC, 95.6%. Moreover, the growth with SN12C renal was 90.8%; in the assay on UO-31 renal, 78.9%; in the assay on TK-10 renal, 114%; in the assay with ACHN renal it was 97.2%; in the assay on CAKI-1 renal, 101%; in the assay on A498 renal, 156%. Besides, the growth in the assay with CCRF-CEM leukemia was 96.4%.

Consider `Nc1n[nH]c2cccc(C#Cc3cccc(NC(=O)c4ccc(N5CCOCC5)c(C(F)(F)F)c4)c3)c12`, for which the growth with HCT-15 colon was 8.44% (active); in the assay on HT29 colon, 3.29% (active); with SNB-75 CNS, -25.6% (active); in the assay on SNB-19 CNS, 26.1%; in the assay with U251 CNS, 16.6%; in the assay on PC-3 prostate, 1.76% (active). The growth is 23.4% with SK-MEL-5 melanoma; -5.9% (active) in the assay on UACC-62 melanoma; -96.9% (active) in the assay with LOX IMVI melanoma; 8.55% (active) in the assay on SK-MEL-28 melanoma; -7.56% (active) in the assay on SK-MEL-2 melanoma; 18.4% with EKVX NSCLC. Moreover, the growth in the assay with SN12C renal is 9.03% (active); in the assay on UO-31 renal, -31.7% (active); in the assay with TK-10 renal, 16.5%; in the assay with ACHN renal it was -0.609% (active); with CAKI-1 renal, 9.52% (active); with A498 renal, -34.3% (active). Further, in the assay on CCRF-CEM leukemia, the growth was 10.5%.

With `COc1ccc(C/C(C)=C(\c2ccc(O)cc2)c2ccc(OCCCN(C)C)cc2)cc1`, the growth in the assay on HCT-15 colon is 89.7%; in the assay with HT29 colon, 77.6%; in the assay on SNB-75 CNS it was 84.1%; with SNB-19 CNS, 100%; in the assay with U251 CNS, 80.5%; with PC-3 prostate, 83.4%. The growth with SK-MEL-5 melanoma was 98.4%; in the assay with UACC-62 melanoma, 108%; in the assay on LOX IMVI melanoma, 88.9%; in the assay with SK-MEL-28 melanoma, 112%; with SK-MEL-2 melanoma it was 88.4%; with EKVX NSCLC it was 98.2%. The growth is 93.3% in the assay on SN12C renal; 77.7% with UO-31 renal; 86.9% with TK-10 renal; 109% in the assay with ACHN renal; 107% in the assay with CAKI-1 renal; 101% with A498 renal. The growth in the assay on CCRF-CEM leukemia is 73.9%.

Turning to `CCCO/N=C/c1ccccn1`, the growth in the assay on HCT-15 colon was 106% and 103%; with HT29 colon, 96.8% and 93.4%; in the assay on SNB-75 CNS, 85.2% and 85.5%; in the assay on SNB-19 CNS it was 97.8% and 105%; in the assay with U251 CNS it was 103% and 101%; in the assay with PC-3 prostate, 117% and 96.1%. The growth in the assay on SK-MEL-5 melanoma is 104% and 108%; in the assay on UACC-62 melanoma it was 99.2% and 108%; in the assay with LOX IMVI melanoma it was 108% and 98.5%; with SK-MEL-28 melanoma it was 107% and 99.4%; in the assay on SK-MEL-2 melanoma it was 116% and 94.7%; in the assay on EKVX NSCLC, 108% and 96.8%. Also, the growth in the assay on SN12C renal is 94.1% and 108%; with UO-31 renal, 89.5% and 93%; with TK-10 renal, 112% and 89.3%; in the assay with ACHN renal, 104% and 100%; in the assay on CAKI-1 renal, 109%; in the assay with A498 renal, 101% and 117%.

For the compound `CONC1=Nc2cc(NC(N)=NCc3ccccc3)c(N(C)C3CCCCC3)cc2OC1`, the growth was 101% in the assay on HCT-15 colon; 29.5% in the assay with HT29 colon; 40.9% in the assay on SNB-75 CNS; 68.8% in the assay with SNB-19 CNS; 53.1% with U251 CNS; 51.1% in the assay with PC-3 prostate. Also, the growth in the assay with SK-MEL-5 melanoma is 74.9%; with UACC-62 melanoma, 70.1%; with LOX IMVI melanoma, 50.2%; in the assay with SK-MEL-28 melanoma, 87.9%; in the assay with SK-MEL-2 melanoma it was 91.5%; in the assay on EKVX NSCLC, 62%. The growth in the assay on SN12C renal is 64.8%; in the assay with UO-31 renal, 75.5%; with TK-10 renal, 82.3%; in the assay with ACHN renal it was 79.1%; in the assay with CAKI-1 renal, 93.7%; in the assay with A498 renal it was 82.4%. The growth in the assay on CCRF-CEM leukemia is 68.2%.

Take `O=S(=O)(O)c1ccc(N=Nc2ccc(N=Nc3cccc4ccccc34)c(S(=O)(=O)O)c2)cc1`: the growth in the assay on HCT-15 colon was 114%; in the assay on HT29 colon it was 105%; in the assay with SNB-75 CNS, 89.7%; in the assay with SNB-19 CNS, 110%; in the assay on U251 CNS it was 102%; with PC-3 prostate, 84.5%. The growth was 86.4% in the assay with SK-MEL-5 melanoma; 98.4% in the assay on UACC-62 melanoma; 94.1% with LOX IMVI melanoma; 110% in the assay on SK-MEL-28 melanoma; 99.8% in the assay on SK-MEL-2 melanoma; 97% in the assay with EKVX NSCLC. The growth in the assay with SN12C renal was 102%; in the assay on UO-31 renal, 84.1%; in the assay with TK-10 renal it was 112%; with ACHN renal it was 97.8%; with CAKI-1 renal it was 97%; in the assay on A498 renal it was 90.1%. Besides, in the assay on CCRF-CEM leukemia, the growth is 101%.

The values are drawn from PubChem BioAssay (NCI).
